# Test results as given in PMC11062922 (Nature Chemical Biology, 2023).
# Read-outs that look alike come from different tables or passages of the source.
# Assays:
# Set-up in all cases: species or system human, MV4-11 + K-562 + COLO205 + SK-N-BE2 + OVCAR-8
# PRKCA = conditions: read-out: apparent Kd, n = 1
# RPS6KA3 = conditions: read-out: apparent Kd; compound concentrations: 100 nM and 1000 nM (sheet 'Samples'), CATDS: 2.8652335073443402E-2; n = 1
# RPS6KB1 = conditions: read-out: apparent Kd, n = 1
# AURKB = conditions: read-out: apparent Kd, n = 1
# NUAK2 = conditions: read-out: apparent Kd, compound concentrations: 100 nM and 1000 nM (sheet 'Samples'), n = 1
# TTK = conditions: read-out: apparent Kd, n = 1
# BTK = conditions: read-out: apparent Kd; compound concentrations: 100 nM and 1000 nM (sheet 'Samples'), CATDS: 1.9599592223560901E-2; n = 1
# MAPK14 = conditions: read-out: apparent Kd, compound concentrations: 100 nM and 1000 nM (sheet 'Samples'), n = 1
# PAK6 = conditions: read-out: apparent Kd; compound concentrations: 100 nM and 1000 nM (sheet 'Samples'), CATDS: 1.7508305071041501E-2; n = 1
# PTK6 = conditions: read-out: apparent Kd; compound concentrations: 100 nM and 1000 nM (sheet 'Samples'), CATDS: 1.9530380694073899E-2; n = 1
# CDC42BPB = conditions: read-out: apparent Kd, n = 1
# PKN2 = conditions: read-out: apparent Kd, n = 1
# PIK3CD = conditions: read-out: apparent Kd, compound concentrations: 100 nM and 1000 nM (sheet 'Samples'), n = 1
# MAP3K11 = conditions: read-out: apparent Kd; compound concentrations:100 nM and 1000 nM (sheet 'Samples'); n = 1
# CIT = conditions: read-out: apparent Kd, n = 1
# [1] = compound concentrations:100 nM and 1000 nM (sheet 'Samples')
smiles,measurement,setting,value
CNCC1CCn2c(c(C3=C(c4cn(C)c5ccccc45)C(=O)NC3=O)c3ccccc32)C1 (stereo not shown) [RO0318676-000],potency estimated from few doses,"PRKCA; compound concentrations: 100 nM and 1000 nM (sheet 'Samples'), CATDS: 0.32206529387914401",11.4 nM
same,potency estimated from few doses,RPS6KA3,1620 nM
same,potency estimated from few doses,"RPS6KB1; compound concentrations: 100 nM and 1000 nM (sheet 'Samples'), CATDS: 3.9813258984907299E-2",600 nM
NS(=O)(=O)c1ccc(NC=C2C(=O)Nc3ccc4ncsc4c32)cc1 [GW589933X],potency estimated from few doses,"AURKB; compound concentrations: 100 nM and 1000 nM (sheet 'Samples'), CATDS: 1.80896314222295E-2",1370 nM
same,potency estimated from few doses,NUAK2; CATDS: 1.7918277394981801E-2,1420 nM
same,potency estimated from few doses,"TTK; compound concentrations: 100 nM and 1000 nM (sheet 'Samples'), CATDS: 2.1205991954571499E-2",817 nM
Cl.Cn1cc(C2=C(c3c4n(c5ccccc35)CCNC4)C(=O)NC2=O)c2ccccc21 [RO0318365-001],potency estimated from few doses,"PRKCA; compound concentrations: 100 nM and 1000 nM (sheet 'Samples'), CATDS: 4.6045234882761202E-2",2150 nM
COc1cc[nH]c1/C=C1\C(=O)Nc2ccc(F)c(C#C[C@@H](O)[C@@H](N)[C@@H](C)O)c21 [RO0283120-000],potency estimated from few doses,TTK; [1],1180 nM
NS(=O)(=O)c1ccc(N/C=C2\C(=O)Nc3ccc4ncsc4c32)cc1 [GW297361X],potency estimated from few doses,"TTK; compound concentrations: 100 nM and 1000 nM (sheet 'Samples'), CATDS: 3.2979280004825598E-2",1400 nM
COc1cc[nH]c1/C=C1\C(=O)Nc2ccc([N+](=O)[O-])c(N3CC[C@@H](O)C3)c21 [RO0504985-000],potency estimated from few doses,NUAK2; CATDS: 3.1931655972065397E-2,1490 nM
Cl.Cn1c(=O)c(Cc2ccccc2F)cc2cnc(NC3CCOCC3)nc21 [RO3305377-001],potency estimated from few doses,BTK,1180 nM
same,potency estimated from few doses,MAPK14; CATDS: 8.5761159080735103E-2,105 nM
same,potency estimated from few doses,PAK6,1640 nM
same,potency estimated from few doses,PTK6,1190 nM
CCn1c(-c2nonc2N)nc2cncc(Br)c21 [SB-738004],potency estimated from few doses,CDC42BPB; [1],1970 nM
same,potency estimated from few doses,PKN2; [1],122 nM
same,potency estimated from few doses,PRKCA; [1],1290 nM
same,potency estimated from few doses,RPS6KB1; [1],360 nM
Cl.Cl.NC[C@H](CC1CCCCC1)NC(=O)c1ccc(-c2ccnc3[nH]ccc23)s1.NC[C@H](CC1CCCCC1)NC(=O)c1ccc(-c2ccnc3[nH]ccc23)s1 [GSK1581428A],potency estimated from few doses,CDC42BPB; [1],10.5 nM
same,potency estimated from few doses,PKN2; [1],452 nM
same,potency estimated from few doses,PRKCA; [1],2080 nM
same,potency estimated from few doses,RPS6KB1; [1],179 nM
CCC(CC)(CC)n1cnc2c(N)ncnc21 [SKF-97620],potency estimated from few doses,MAPK14; CATDS: 3.1976912509304997E-2,857 nM
same,potency estimated from few doses,PIK3CD; CATDS: 0.27263149415517701,20.5 nM
Nc1nc(-c2ccc3c(N)n[nH]c3c2)cc(N2CCCC(NC(=O)c3ccccc3)C2)n1 (stereo not shown) [GSK2286775B],potency estimated from few doses,AURKB; [1],414 nM
NS(=O)(=O)c1ccc(N/N=C2\C(=O)Nc3ccc4ncccc4c32)cc1 [GW305178X],potency estimated from few doses,"TTK; compound concentrations: 100 nM and 1000 nM (sheet 'Samples'), CATDS: 4.7574405243594603E-2",1130 nM
Cl.Nc1nc(-c2ccc3c(c2)C(=Cc2cc(Br)c(O)c(Br)c2)C(=O)N3)cs1 [GW407323A],potency estimated from few doses,"TTK; compound concentrations: 100 nM and 1000 nM (sheet 'Samples'), CATDS: 2.7527023575449099E-2",2150 nM
O=C(Nc1n[nH]c2nc(-c3ccccc3O)ccc12)C1CC1 [SB-711880],potency estimated from few doses,MAP3K11,1520 nM
COc1ccc(Nc2nccc(NCCNC(=O)Nc3cc(C)ccc3C)n2)cc1 [GSK1379899A],potency estimated from few doses,PIK3CD; CATDS: 0.14570623002858099,175 nM
Cl.Cl.NCC(NC(=O)c1cc(-c2ccnc3[nH]ccc23)cs1)c1ccccc1.NCC(NC(=O)c1cc(-c2ccnc3[nH]ccc23)cs1)c1ccccc1 (stereo not shown) [GSK1229959A],potency estimated from few doses,"CDC42BPB; compound concentrations: 100 nM and 1000 nM (sheet 'Samples'), CATDS: 9.85023329891931E-2",8.96 nM
same,potency estimated from few doses,"CIT; compound concentrations: 100 nM and 1000 nM (sheet 'Samples'), CATDS: 3.2542810657946203E-2",113 nM
same,potency estimated from few doses,PIK3CD; CATDS: 7.85579878499649E-2,13.2 nM
same,potency estimated from few doses,"PKN2; compound concentrations: 100 nM and 1000 nM (sheet 'Samples'), CATDS: 3.5150417589149101E-2",88.5 nM
same,potency estimated from few doses,"RPS6KB1; compound concentrations: 100 nM and 1000 nM (sheet 'Samples'), CATDS: 2.0581414615248698E-2",679 nM
CCn1c(-c2nonc2N)nc2cncc(C(=O)N3CC[C@H](N)C3)c21.Cl [SB-772077-B],potency estimated from few doses,CDC42BPB; [1],932 nM
same,potency estimated from few doses,CIT; [1],1450 nM
same,potency estimated from few doses,PKN2; [1],73.8 nM
same,potency estimated from few doses,PRKCA; [1],826 nM
same,potency estimated from few doses,RPS6KB1; [1],93.8 nM
COc1cc2ncn(-c3cc(OCc4ccccc4S(C)(=O)=O)c(C#N)s3)c2cc1OC [GSK319347A],potency estimated from few doses,"AURKB; compound concentrations: 100 nM and 1000 nM (sheet 'Samples'), CATDS: 0.10534744790645301",893 nM
